Source: PubChem
Most compounds without a hit are left out; they make up all but 9.3% or so of the library.
FLuc counter: inhibits or activates purified firefly luciferase, miR-21 counter-screen | P08659 | purified FLuc, Km substrates, luminescence inhibition | Potency, µM (titrated, usually from 57.5 µM), inactives show at the highest dose activity change, negative = inhibition, actives largely listed as inhibitors | 360,000 tested, 6.9% active | AID 588342;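 further: plate controls were vehicle for no effect and reference inhibitor for full effect; nearly all actives have a fitted effect of over 55% in size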
Target sequence (P08659 whole entry, looked up): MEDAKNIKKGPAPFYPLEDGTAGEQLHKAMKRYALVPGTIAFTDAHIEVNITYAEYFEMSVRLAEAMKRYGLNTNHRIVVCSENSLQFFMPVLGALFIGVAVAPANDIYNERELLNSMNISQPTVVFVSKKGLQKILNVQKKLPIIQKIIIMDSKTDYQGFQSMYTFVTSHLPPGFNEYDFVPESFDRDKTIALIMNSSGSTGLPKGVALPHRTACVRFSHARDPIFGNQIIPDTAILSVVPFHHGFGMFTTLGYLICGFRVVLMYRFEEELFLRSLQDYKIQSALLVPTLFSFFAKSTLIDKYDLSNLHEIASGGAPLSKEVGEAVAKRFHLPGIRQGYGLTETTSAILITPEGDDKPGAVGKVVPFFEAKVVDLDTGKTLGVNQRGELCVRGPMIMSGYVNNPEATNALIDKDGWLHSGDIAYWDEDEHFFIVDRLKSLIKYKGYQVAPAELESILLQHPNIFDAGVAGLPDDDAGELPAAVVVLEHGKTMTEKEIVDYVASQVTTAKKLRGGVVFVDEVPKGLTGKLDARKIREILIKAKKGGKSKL
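Purified P. pyralis luciferase, 10 nM final, with Km-level 10 uM D-luciferin and 10 uM ATP in 50 mM Tris acetate pH 7.5, 10 mM Mg acetate, 0.01% Tween-20, 0.05% BSA; 6-point qHTS titration about 60 µM downward; luminescence read.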
Rab9 prom act: activates the Rab9 promoter; 320,000 tested, 2.8% active; Huh7 Rab9 promoter-luciferase reporter, luminescence, 24 h; Potency, µM (titrated, usually from 9.22 µM), inactives show top-dose activation, negative = inhibition, hits mostly activators; further: % of control where 0% means no effect; nearly all actives have a fitted effect of over 60% in size
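Stable Rab9-luc Huh7, 1500 cells/well, 2 h settle; cmpd in DMSO, 24 h, 37 °C/5% CO2; luciferase reagent 10 min RT; luminescence.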
NPC1 prom act: NPC1 promoter activation | Huh7 NPC1 promoter luciferase reporter, 24 h | Potency, µM (series often up to 9.22 µM), for the others: at the highest dose activation, usual class: activators | 320,000 tested, 2.4% active; further: % of control where 0% means no effect; nearly all actives have a fitted effect of over 60% in size
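Luminescence from an NPC1 promoter-driven luciferase reporter in stably transfected Huh7 cells was measured after 24 h compound treatment at 37 °C, followed by 10 min ambient incubation with luciferase detection reagent.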
SMN2 splice enh: increases expression of the SMN2 splice variant; HEK293 SMN2-luciferase splicing reporter, luminescence, 30-36 h; AID 1458; Potency, µM (doses to about 46.1 µM), inactives show at the top dose activity change, positive = activation, hits mostly activators; 210,000 tested, 2.8% active; further: % of control where 0% means no effect; nearly all actives have a fitted effect of over 55% in size
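HEK293 cells carry an SMN2 […]–luciferase reporter in which exon 7 inclusion puts luciferase in frame. Cells were plated 10-12 h before compound addition, then incubated 30-36 h at 37C. ONE-Glo luminescence was read; sodium butyrate at 4.5 mM final served as control.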
ELG1 repair inh: inhibitors of ELG1-dependent DNA repair in HEK293T cells; HEK293T ELG1-luciferase reporter, luminescence, 16 h; DNA damage induced by 5-fluorouridine; AID 504467; 330,000 tested, 2.3% active; Potency, µM (highest dose often 46.1 µM), for the others: at the highest dose activity change, negative = inhibition, hits mostly inhibitors; further: on the % scale 0 is the no-effect control and ±100 the full control effect; nearly all actives have a fitted effect of over 55% in size
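Luminescence from the luciferase reporter, measured 30 min after ONE-Glo reagent at room temperature, was the read-out. Beforehand, 2,000 cells per well were exposed for 16 hr at 37 °C to 5-fluorouridine together with compound or vehicle.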
ELG1 genotoxic: genotoxicity induction in ELG1-luciferase HEK293T cells; Potency, µM (doses to about 46 µM), inactives show top-dose activity change, positive = activation, hits mostly activators; HEK293T ELG1-luciferase reporter, luminescence, 16 h; 330,000 tested, 1.3% active; further: % of control where 0% means no effect; nearly all actives have a fitted effect of over 60% in size
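Cells (2,000/well) expressing the ELG1-luciferase fusion are dosed by pin tool and kept 16 hr at 37 °C, 5% CO2. Signal comes from ONE-Glo luciferase reagent after 30 min at room temperature.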
Numbers without * were called inactive; ? = inconclusive; . = no result given. The call rests on the fitted dose curve; in most records, active means well fitted curve in the direction sought with a large enough effect; inconclusive means small, poorly fitted or top-dose-only effect, or another doubt; inactive means no such curve, though single readings can be large; an effect the other way counts as inactive or inconclusive. Potency means the concentration at half of the fitted maximal effect.

SMILES | FLuc counter | Rab9 prom act | NPC1 prom act | SMN2 splice enh | ELG1 repair inh | ELG1 genotoxic
COC(=O)c1sc(NC(=O)c2ccco2)nc1C | ? | 22% | 14% | 8% | ? | 16%
O=C(Nc1cccc(C(=O)NC2CCCC2)c1)c1ccccc1 | -4% | 4% | -5% | . | -2% | -3%
Cc1cc(C(=O)COC(=O)c2ccccc2O)c(C)n1Cc1cccs1 | 0.085µM* | -40% | -23% | . | ? | -11%
C/C(=N/OC(=O)C1CC1)c1cc(-c2ccc(Cl)cc2)no1 | 5.4µM* | 2.8µM* | ? | . | ? | ?
CC(=O)N1N=C(c2ccccc2)CC1c1ccc(F)cc1 (stereo unspecified) | 2% | -2% | -4% | . | ? | 0%
O=C(C1CC1)N1CCN(c2nc3c(Cl)cccc3s2)CC1 | -13% | . | . | . | . | .
COc1ccccc1NS(=O)(=O)c1ccc(N/N=C/C=C/c2ccccc2[N+](=O)[O-])c([N+](=O)[O-])c1 | 5% | -3% | -2% | 22% | -8% | -4%
Cc1[nH]c2ccccc2c1N=Nc1ccc(F)cc1 | ? | 24% | 0% | 11% | -5% | 0%
COc1ccccc1NC(=O)c1ccc2c(O)c(S(=O)(=O)c3ccccc3)c(=O)[nH]c2c1 | -6% | 6% | -7% | . | 7% | 2%
CCOC(=O)c1cn[nH]c1NC(=S)Nc1ccc(OC)cc1 | 0.19µM* | 0.32µM* | 0.28µM* | . | ? | ?
CC(=O)/C(=N/Nc1ccc(Br)cc1)Sc1cccc2cccnc12 | -4% | -7% | -1% | -24% | ? | -3%
Cc1ccc(C)c(NS(=O)(=O)c2ccc(NC(=O)CSc3ccc(Cl)cc3)cc2)c1 | 6% | 0% | 3% | -15% | ? | -4%
CC(C)(C)c1ccc(OCCSc2nc(-c3cccs3)nc3cc(=O)[nH]n23)cc1 | 15µM* | . | . | . | . | .
O=C(NCc1ccc(F)cc1)C1CCCN(S(=O)(=O)c2cccc3nsnc23)C1 (stereo unspecified) | 0% | -1% | -4% | -23% | ? | -7%
Nc1cnc(Nc2ccc(Br)cc2)nc1N | 15µM* | ? | 22% | . | ? | ?
CC(=O)c1ccc(N2CCN(C(=O)c3ccc4c(=O)n(-c5ccccc5)c(=O)[nH]c4c3)CC2)cc1 | -4% | -12% | -12% | -53% | 23µM* | 0%
CCc1nnc(SCc2nc(-c3ccccc3F)oc2C)c2cc3sccc3n12 | -12% | . | . | . | . | .
COC(=O)CCCn1c(C)cc(C(=O)CCl)c1C | -3% | -2% | -6% | -25% | 13% | -1%
Cc1nnc(SCC(=O)Nc2sccc2C#N)s1 | -18% | 0% | 3% | . | 2% | 19%
CC1CCCN(C(=O)CSc2nnc3n(C4CCCC4)c(=O)c4ccccc4n23)C1 (stereo unspecified) | -1% | 4% | 0% | 58% | 9.2µM* | -20%
Cc1cccc2sc(NNC(=O)c3ccc4c(c3)OCCO4)nc12 | ? | 6% | 5% | 0% | 18% | -2%
COc1ccc(-n2cc(-c3ccc(Cl)cc3)[nH]c2=S)cc1 | -12% | 1.3µM* | 28% | . | ? | 6%
O=C(Nc1ccc(N2CCOCC2)c(S(=O)(=O)Nc2ccccc2Cl)c1)c1ccc(F)cc1 | . | . | . | . | 18µM* | -7%
Cc1nn(C)cc1CNC(=O)c1cc2n(n1)C(C(F)(F)F)CC(c1cccs1)N2 (stereo unspecified) | -1% | -1% | 7% | -28% | 23µM* | -4%
O=C(Nc1ccc2c(c1)OCCO2)c1cccc2nc3ccccc3nc12 | ? | -1% | -3% | -17% | ? | -5%
SMILES | FLuc counter | Rab9 prom act | NPC1 prom act | SMN2 splice enh | ELG1 repair inh | ELG1 genotoxic
CCOC(=O)Cn1cncc1-c1ccc([N+](=O)[O-])cc1 | 24µM* | ? | 23% | ? | ? | 17%
COc1cc(OC)c(NC(=O)c2ccc3c(Cl)c4c(nc3c2)CCCC4)cc1Cl | -1% | . | . | -4% | . | .
CCOc1ccc(NC(=NCc2ccc3c(c2)OCO3)SC2CC(=O)N(c3ccc(OCC)cc3)C2=O)cc1 (stereo unspecified) | -9% | ? | ? | 22µM* | ? | ?
CC1CCCCN1c1nc(-c2ccc(C(C)(C)C)cc2)nc2ccccc12 (stereo unspecified) | 3.4µM* | . | . | 383% | . | .
O=C(Nc1ccc(OCC(F)(F)C(F)F)c(C(F)(F)F)c1)c1ccccc1O | 21µM* | -35% | 0% | -30% | ? | 14%
COc1ccc(CCNc2ncnc3c2cnn3-c2cccc(Cl)c2)cc1 | -3% | . | . | . | . | .
Cc1cc(NC(=O)COC(=O)[C@H](Cc2c[nH]c3ccccc23)NC(=O)c2ccc(F)cc2)no1 | 17µM* | 7% | -2% | -1% | ? | -2%
Nc1nc(CN2CCN(c3ccc(F)cc3)CC2)nc(N2CCCc3ccccc32)n1 | 3% | -2% | -1% | -1% | -10% | -8%
COC(=O)c1c(C)[nH]c(C(=O)CSc2ccc(Cl)cc2)c1C | 4.8µM* | 2.5µM* | 4µM* | 11µM* | ? | ?
CCOc1ccc(N(CC(=O)Nc2c(C)cccc2C)S(=O)(=O)c2c(C)[nH]c(=O)[nH]c2=O)cc1 | 3% | 2% | -4% | . | 0% | -3%
O=C(O)c1cccc(NC(=O)c2cccc(S(=O)(=O)N3CCCCC3)c2)c1 | 6µM* | 2.8µM* | ? | 24% | ? | ?
CCc1nnc(NS(=O)(=O)c2ccc(Nc3ccc([N+](=O)[O-])c4nonc34)cc2)s1 | 15µM* | 1% | -7% | -16% | 5% | 0%
CCCN(C(=O)CSc1nnnn1-c1ccccc1OC)C1CCS(=O)(=O)C1 (stereo unspecified) | 4% | 6% | -1% | . | 2% | -1%
CCCCOc1ccc(-c2ncc(Cl)cn2)cc1 | 2.7µM* | 1.8µM* | 2.5µM* | 13µM* | ? | 13µM*
CCc1cc2c(=O)c(-c3nc4ccccc4n3C)c(C)oc2c(CN2CCOCC2)c1O | 1% | -1% | 1% | -19% | -14% | -4%
Cc1cc(Cl)ccc1Nc1ncccc1C(N)=O | 15µM* | ? | 26% | 8.9µM* | ? | ?
Cc1cc(C)nc(-n2nc(C)cc2NC(=O)CN2CCc3ccccc3C2)n1 | 10% | 6% | -2% | -10% | 3.7µM* | -41%
Brc1cccc(OCCSc2ncccn2)c1 | ? | ? | 0% | 26% | ? | 12%
O=[N+]([O-])c1cccc(S(=O)(=O)Nc2ccc(-c3ccc(N4CCCC4)nn3)cc2)c1 | 30µM* | -3% | 5% | . | 20% | 14%
